{"source": "PubChem BioAssay (EPA / NIEHS)", "key": {"[1]": {"target": "Estrogen receptor beta (Homo sapiens) (UniProt Q92731)", "sequence (Q92731 whole entry, looked up, the tested form may be a part)": "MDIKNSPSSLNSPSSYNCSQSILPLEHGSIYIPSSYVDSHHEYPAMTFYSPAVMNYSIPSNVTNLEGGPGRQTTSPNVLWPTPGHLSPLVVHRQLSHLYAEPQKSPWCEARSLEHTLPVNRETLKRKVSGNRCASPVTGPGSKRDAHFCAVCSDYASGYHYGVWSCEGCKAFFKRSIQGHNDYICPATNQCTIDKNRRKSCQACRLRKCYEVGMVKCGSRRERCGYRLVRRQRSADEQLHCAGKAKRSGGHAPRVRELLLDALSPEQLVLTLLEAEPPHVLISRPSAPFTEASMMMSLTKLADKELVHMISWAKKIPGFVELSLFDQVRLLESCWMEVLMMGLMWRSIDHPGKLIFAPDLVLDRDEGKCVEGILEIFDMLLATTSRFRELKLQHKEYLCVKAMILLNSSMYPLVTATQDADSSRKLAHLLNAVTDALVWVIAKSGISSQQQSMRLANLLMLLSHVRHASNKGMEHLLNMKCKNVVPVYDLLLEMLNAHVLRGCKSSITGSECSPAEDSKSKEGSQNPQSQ", "experiment": "OT_ER_ERbERb_0480: Odyssey Thera (OT) 8-hour HEK293T Protein-Complementation Assay for Estrogen Receptor-beta/-beta Homodimer (AID 2283357)", "method_in_brief": "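ER-beta LBD homodimer PCA stably expressed in HEK293T; 8 h compound exposure, then formaldehyde fixation and Draq5 staining. Gain in nuclear/cytoplasmic fluorescence intensity versus DMSO vehicle, read on laser scanning cytometer.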"}, "[2]": {"target": "Peroxisome proliferator-activated receptor gamma (Homo sapiens) (UniProt P37231)", "sequence (P37231 whole entry, looked up)": "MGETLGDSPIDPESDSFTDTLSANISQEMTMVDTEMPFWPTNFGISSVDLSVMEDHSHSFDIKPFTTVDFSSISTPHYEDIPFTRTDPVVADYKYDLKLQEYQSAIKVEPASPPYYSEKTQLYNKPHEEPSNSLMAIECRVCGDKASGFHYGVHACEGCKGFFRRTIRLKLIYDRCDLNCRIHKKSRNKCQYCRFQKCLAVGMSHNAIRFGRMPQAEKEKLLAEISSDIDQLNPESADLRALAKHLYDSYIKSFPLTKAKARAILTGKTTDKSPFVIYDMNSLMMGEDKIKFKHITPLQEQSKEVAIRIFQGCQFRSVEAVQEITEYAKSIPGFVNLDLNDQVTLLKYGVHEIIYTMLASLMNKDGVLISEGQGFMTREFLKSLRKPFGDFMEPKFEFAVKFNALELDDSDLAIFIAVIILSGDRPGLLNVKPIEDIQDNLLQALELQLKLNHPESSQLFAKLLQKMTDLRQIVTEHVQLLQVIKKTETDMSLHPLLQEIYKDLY", "experiment": "NVS_NR_hPPARg: NovaScreen (NVS) Nuclear Receptor Binding Assay for human Peroxisome Proliferator-activated Receptor gamma (PPARg) (AID 2283370)", "method_in_brief": "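Cell-free fluorescence polarization binding to human PPARg protein, read 2 h after dosing. Primary screen in duplicate at 25 uM, actives followed in concentration series; loss of signal relative to DMSO scored.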"}, "PGR (gene 5241)": {"target": "PGR (gene 5241) (UniProt P06401)", "sequence (P06401 whole entry, looked up)": "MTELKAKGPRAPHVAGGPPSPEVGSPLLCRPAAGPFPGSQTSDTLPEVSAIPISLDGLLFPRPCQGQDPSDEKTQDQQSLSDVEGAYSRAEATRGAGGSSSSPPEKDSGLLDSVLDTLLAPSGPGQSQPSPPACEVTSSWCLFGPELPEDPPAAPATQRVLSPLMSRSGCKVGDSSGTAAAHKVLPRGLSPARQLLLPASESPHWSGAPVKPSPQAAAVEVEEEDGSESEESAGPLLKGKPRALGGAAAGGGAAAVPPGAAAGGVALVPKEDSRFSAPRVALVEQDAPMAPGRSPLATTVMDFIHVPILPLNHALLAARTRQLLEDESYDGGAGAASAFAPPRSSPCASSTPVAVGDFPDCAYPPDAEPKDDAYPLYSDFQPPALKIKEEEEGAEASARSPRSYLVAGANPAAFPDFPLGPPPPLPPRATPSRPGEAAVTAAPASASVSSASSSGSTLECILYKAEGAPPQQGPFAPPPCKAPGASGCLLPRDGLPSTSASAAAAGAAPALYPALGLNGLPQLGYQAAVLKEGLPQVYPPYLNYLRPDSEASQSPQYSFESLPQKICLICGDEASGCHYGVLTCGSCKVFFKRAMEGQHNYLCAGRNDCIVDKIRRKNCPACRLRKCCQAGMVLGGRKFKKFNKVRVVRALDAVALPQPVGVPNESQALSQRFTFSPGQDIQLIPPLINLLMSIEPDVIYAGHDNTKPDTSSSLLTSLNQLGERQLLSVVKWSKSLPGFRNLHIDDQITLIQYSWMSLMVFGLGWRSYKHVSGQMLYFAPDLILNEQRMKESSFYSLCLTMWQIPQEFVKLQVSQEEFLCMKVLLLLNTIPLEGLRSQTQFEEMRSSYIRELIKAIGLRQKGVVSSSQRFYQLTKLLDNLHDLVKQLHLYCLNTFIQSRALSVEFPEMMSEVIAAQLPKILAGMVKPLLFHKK", "experiment": "NVS_NR_hPR: NovaScreen (NVS) Nuclear Receptor Binding Assay for human Progestron Receptor (PR) (AID 2283360)", "method_in_brief": "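Competitive displacement of a labelled radioligand from T47D-derived receptor protein is measured in a cell-free format. Initial testing uses 25 uM in duplicate, with positive and negative controls on every plate.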"}, "[3]": {"target": "Glucocorticoid receptor (Homo sapiens) (UniProt P04150)", "sequence (P04150 whole entry, looked up)": "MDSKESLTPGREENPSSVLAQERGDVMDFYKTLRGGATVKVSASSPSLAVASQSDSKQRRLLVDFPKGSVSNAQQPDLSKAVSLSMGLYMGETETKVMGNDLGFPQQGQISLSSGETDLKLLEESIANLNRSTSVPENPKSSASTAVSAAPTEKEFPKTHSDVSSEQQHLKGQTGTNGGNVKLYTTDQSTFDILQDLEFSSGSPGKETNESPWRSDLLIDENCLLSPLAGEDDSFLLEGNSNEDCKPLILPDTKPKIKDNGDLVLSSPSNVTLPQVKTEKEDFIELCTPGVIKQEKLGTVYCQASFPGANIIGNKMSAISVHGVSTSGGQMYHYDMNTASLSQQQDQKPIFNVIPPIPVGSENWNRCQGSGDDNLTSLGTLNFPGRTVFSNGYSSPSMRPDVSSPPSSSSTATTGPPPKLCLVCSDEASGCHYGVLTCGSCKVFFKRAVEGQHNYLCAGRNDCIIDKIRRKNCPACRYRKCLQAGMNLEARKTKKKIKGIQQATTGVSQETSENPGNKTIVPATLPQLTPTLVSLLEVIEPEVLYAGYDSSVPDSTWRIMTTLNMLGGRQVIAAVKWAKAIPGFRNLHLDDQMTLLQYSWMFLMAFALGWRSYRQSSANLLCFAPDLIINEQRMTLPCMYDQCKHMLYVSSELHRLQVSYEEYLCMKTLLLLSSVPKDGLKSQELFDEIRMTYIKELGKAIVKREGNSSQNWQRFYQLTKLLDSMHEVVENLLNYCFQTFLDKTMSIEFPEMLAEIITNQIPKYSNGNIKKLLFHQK", "experiment": "NVS_NR_hGR: NovaScreen (NVS) Nuclear Receptor Binding Assay for human Glucocorticoid Receptor (GR) (AID 2283363)", "method_in_brief": "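Compounds first tested in duplicate at 25 uM, actives followed up in concentration series. Binding to extracted GR protein measured as competitive radioligand displacement, filter scintillation read 16 h post-dosing, normalised to DMSO.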"}, "[4]": {"target": "human Norepinephrine Transporter (NET), SLC6A2 (gene 6530) (UniProt P23975)", "experiment": "NVS_TR_hNET: NovaScreen (NVS) Transporter Assay for human Norepinephrine Transporter (NET) (AID 2283377)", "method_in_brief": "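Single-concentration duplicate screen at 25 uM, then concentration-response for actives; displacement of specific radioligand from human NET in CHO membrane extracts, filter-based scintillation detection at 1 h relative to DMSO.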"}, "[5]": {"target": "Retinoic acid receptor alpha (Homo sapiens) (UniProt P10276)", "sequence (P10276 whole entry, looked up)": "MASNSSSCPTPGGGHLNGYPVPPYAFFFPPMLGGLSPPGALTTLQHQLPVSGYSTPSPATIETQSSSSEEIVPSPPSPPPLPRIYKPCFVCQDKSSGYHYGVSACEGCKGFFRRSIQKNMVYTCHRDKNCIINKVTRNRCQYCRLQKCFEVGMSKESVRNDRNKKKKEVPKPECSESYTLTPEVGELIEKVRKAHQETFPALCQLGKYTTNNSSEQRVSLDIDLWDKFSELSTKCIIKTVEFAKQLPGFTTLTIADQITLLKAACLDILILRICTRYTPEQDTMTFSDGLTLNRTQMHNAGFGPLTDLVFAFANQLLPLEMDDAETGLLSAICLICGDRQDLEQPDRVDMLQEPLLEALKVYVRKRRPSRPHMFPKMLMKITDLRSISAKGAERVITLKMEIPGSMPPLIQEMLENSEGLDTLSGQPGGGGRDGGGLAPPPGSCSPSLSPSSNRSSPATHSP", "experiment": "NVS_NR_hRAR_Antagonist: NovaScreen (NVS) Nuclear Receptor Binding Assay for human Retinoic Acid Alpha Receptor Antagonism (RAR) (AID 2283358)", "method_in_brief": "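RARalpha antagonism was read by TR-FRET as loss of binding signal versus DMSO, 2 h after chemical addition, in a biochemical format. Single-concentration duplicates (25 uM) were run first, and actives were retested in concentration series.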"}, "[6]": {"target": "human Peroxisome Proliferator-activated Receptor alpha (PPARa), PPARA (gene 5465) (UniProt Q07869)", "sequence (Q07869 whole entry, looked up)": "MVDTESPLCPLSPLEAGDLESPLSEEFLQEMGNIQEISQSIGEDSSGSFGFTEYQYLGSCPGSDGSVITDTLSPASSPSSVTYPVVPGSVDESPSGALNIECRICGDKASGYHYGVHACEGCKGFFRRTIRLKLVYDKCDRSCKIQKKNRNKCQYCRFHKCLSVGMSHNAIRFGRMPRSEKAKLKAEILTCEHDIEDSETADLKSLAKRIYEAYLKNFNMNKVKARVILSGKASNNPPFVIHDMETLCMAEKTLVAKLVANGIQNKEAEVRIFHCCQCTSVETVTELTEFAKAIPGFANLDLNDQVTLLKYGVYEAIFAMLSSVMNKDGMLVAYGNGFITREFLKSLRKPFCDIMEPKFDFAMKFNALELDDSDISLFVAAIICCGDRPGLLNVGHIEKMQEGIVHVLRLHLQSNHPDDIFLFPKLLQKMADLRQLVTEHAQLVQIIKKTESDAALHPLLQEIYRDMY", "experiment": "NVS_NR_hPPARa: NovaScreen (NVS) Nuclear Receptor Binding Assay for human Peroxisome Proliferator-activated Receptor alpha (PPARa) (AID 2283359)", "method_in_brief": "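Loss of TR-FRET binding signal relative to DMSO was measured 1 h after chemical addition to extracted receptor protein. Chemicals were first tested in duplicate at 25 uM, and actives were followed up in concentration series.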"}, "[7]": {"target": "Nuclear receptor subfamily 1 group I member 2 (Homo sapiens) (UniProt O75469)", "sequence (O75469 whole entry, looked up)": "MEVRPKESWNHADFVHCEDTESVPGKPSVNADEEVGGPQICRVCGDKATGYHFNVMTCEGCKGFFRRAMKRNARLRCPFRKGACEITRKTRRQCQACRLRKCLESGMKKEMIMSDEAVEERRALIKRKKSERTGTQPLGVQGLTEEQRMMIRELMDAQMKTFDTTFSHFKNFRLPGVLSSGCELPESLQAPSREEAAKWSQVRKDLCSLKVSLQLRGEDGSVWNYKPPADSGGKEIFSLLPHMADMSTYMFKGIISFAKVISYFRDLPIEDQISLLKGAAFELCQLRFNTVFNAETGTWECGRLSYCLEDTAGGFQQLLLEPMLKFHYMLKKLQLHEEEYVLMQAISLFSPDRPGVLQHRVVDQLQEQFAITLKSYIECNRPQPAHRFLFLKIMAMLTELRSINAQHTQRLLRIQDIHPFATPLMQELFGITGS", "experiment": "NVS_NR_hPXR: NovaScreen (NVS) Nuclear Receptor Binding Assay for human Pregnane X Receptor (PXR) (AID 2283365);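 further: a drop in FRET signal versus DMSO baseline means the compound binds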", "method_in_brief": "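Cell-free TR-FRET binding assay with extracted human PXR protein, read 2 h after dosing. Primary screen run in duplicate at 25 uM, actives followed in concentration series; loss of signal fitted against DMSO baseline.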"}, "[8]": {"system": "guinea pig Dopamine Transporter (DAT), gene 100714898", "experiment": "NVS_TR_gDAT: NovaScreen (NVS) Transporter Assay for guinea pig Dopamine Transporter (DAT) (AID 2283369);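 further: active compounds lower bound radioligand signal relative to DMSO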", "method_in_brief": "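Guinea pig striatal membranes, cell-free radioligand binding with filter-based scintillation counting, read 2 h after dosing. Loss of signal versus DMSO baseline; single-concentration primary (25 uM) then concentration-response up to 50 uM.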"}, "[9]": {"target": "Estrogen receptor (Homo sapiens) + Estrogen receptor beta (Homo sapiens) (UniProt P03372+Q92731)", "experiment": "OT_ER_ERaERb_0480: Odyssey Thera (OT) 8-hour HEK293T Protein-Complementation Assay for Estrogen Receptor-alpha/-beta Heterodimer (AID 2283352)", "method_in_brief": "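HEK293T protein-fragment complementation assay of ER-alpha/ER-beta LBD heterodimerisation, read 8 h after dosing. Mean nuclear/cytoplasmic fluorescence intensity measured by laser scanning cytometry; gain of signal fitted relative to DMSO.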"}, "[10]": {"target": "Androgen Receptor/SRC-1 Co-activator, AR (gene 367) (UniProt P10275)", "sequence (P10275 whole entry, looked up, the tested form may be a part)": "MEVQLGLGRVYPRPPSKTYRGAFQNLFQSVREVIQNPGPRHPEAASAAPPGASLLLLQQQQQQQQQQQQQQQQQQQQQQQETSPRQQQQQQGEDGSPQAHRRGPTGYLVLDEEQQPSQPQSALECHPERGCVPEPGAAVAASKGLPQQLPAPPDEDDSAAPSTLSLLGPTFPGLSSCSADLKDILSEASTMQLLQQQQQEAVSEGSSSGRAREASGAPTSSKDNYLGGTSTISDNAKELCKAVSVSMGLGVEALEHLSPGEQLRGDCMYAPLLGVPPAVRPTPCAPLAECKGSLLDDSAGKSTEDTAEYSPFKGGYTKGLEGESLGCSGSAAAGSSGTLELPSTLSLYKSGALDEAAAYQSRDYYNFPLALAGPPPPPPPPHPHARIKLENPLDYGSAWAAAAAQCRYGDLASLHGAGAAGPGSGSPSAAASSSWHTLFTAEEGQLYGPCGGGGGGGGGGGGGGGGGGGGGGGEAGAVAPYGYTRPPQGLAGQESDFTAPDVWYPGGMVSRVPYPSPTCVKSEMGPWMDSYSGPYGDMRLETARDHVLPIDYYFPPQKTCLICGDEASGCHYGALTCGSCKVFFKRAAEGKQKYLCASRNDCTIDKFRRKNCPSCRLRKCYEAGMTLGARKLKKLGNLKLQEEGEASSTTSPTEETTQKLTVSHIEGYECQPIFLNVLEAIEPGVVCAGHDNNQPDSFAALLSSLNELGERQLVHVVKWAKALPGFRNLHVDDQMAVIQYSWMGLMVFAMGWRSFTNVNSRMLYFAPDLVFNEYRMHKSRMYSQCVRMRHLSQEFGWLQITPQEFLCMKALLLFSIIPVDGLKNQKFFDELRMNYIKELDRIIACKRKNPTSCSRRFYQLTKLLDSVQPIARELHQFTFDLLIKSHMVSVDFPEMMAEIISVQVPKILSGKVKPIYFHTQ", "experiment": "OT_AR_ARSRC1_0960: Odyssey Thera (OT) 16-hour HEK293T Protein-Complementation Assay for Androgen Receptor/SRC-1 Co-activator (AID 2283353);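 further: actives raise the signal above DMSO so potency reflects increased AR and SRC-1 complex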", "method_in_brief": "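Sixteen-hour cell assay: Venus halves fused to AR and SRC-1 in HEK293T report binding. Images at 488/635 nm give an N/C ratio in the 488 nm channel over ≥400 cells, analysed as signal increase over DMSO.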"}, "[11]": {"target": "Androgen Receptor/SRC-1 Co-activator, AR (gene 367) (UniProt P10275)", "experiment": "OT_AR_ARSRC1_0480: Odyssey Thera (OT) 8-hour HEK293T Protein-Complementation Assay for Androgen Receptor/SRC-1 Co-activator (AID 2283354);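 further: hits raise the complementation signal above DMSO so AC50 marks enhancers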", "method_in_brief": "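Reconstituted split-Venus YFP signal from AR–SRC-1 interaction, read by imaging 8 h post-dose in stable HEK293T lines. The 488 nm nucleus-to-cytoplasm ratio (≥400 cells/image) was fitted upward against DMSO.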"}, "[12]": {"target": "rat Androgen Receptor (AR), Ar (gene 24208) (UniProt P15207)", "experiment": "NVS_NR_rAR: NovaScreen (NVS) Nuclear Receptor Binding Assay for rat Androgen Receptor (AR) (AID 2283366)", "method_in_brief": "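Actives from a duplicate single-concentration (25 uM) primary run went on to concentration series. Displacement of radioligand was counted by filtration and scintillation, 18 h post-dose, using prostate extracts from testosterone-pretreated rats, with DMSO as baseline.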"}, "[13]": {"target": "human Dopamine Transporter (DAT), SLC6A3 (gene 6531) (UniProt Q01959)", "experiment": "NVS_TR_hDAT: NovaScreen (NVS) Transporter Assay for human Dopamine Transporter (DAT) (AID 2283374)", "method_in_brief": "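Duplicate single-point screening at 25 uM preceded concentration-series follow-up of actives. Binding was measured by competitive displacement of a radioligand from DAT protein, filter-counted by scintillation 1 h after dosing. Decrease relative to DMSO taken as activity.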"}}, "note": "Several values for one entry are separate records, joined by “and”; a condition that tells them apart may be missing. Equal values may be shown once. Records with an inconclusive call do not appear. Activity calls are given as the source filed them. How the source made its calls: active means hit-call score of the fitted dose curve at least 0.9, where 1 is the maximum; inconclusive means response in the unintended direction; inactive means score below 0.9."}
{"smiles": "O=C(C(Cl)Cl)N1CCOC12CCCCC2", "values": [{"measurement": "outcome", "setting": "[1]", "value": "inactive"}, {"measurement": "outcome", "setting": "[2]", "value": "inactive"}]}
{"smiles": "OCCCS", "values": [{"measurement": "outcome", "setting": "PGR (gene 5241)", "value": "inactive"}]}
{"smiles": "O=C(Nc1ccccc1SSc1ccccc1NC(=O)c1ccccc1)c1ccccc1", "values": [{"measurement": "AC50", "setting": "[3]", "value": "11.3 µM (active)"}, {"measurement": "outcome", "setting": "[4]", "value": "inactive"}]}
{"smiles": "CCCCCCCC/C=C\\CCCCCCCC(=O)OCCO", "values": [{"measurement": "outcome", "setting": "[1]", "value": "inactive"}, {"measurement": "outcome", "setting": "[5]", "value": "inactive"}, {"measurement": "AC50", "setting": "[6]", "value": "12.5 µM (active)"}, {"measurement": "outcome", "setting": "[7]", "value": "inactive"}, {"measurement": "outcome", "setting": "[2]", "value": "inactive"}]}
{"smiles": "COc1ccc2nc(N)sc2c1", "values": [{"measurement": "outcome", "setting": "[8]", "value": "inactive"}, {"measurement": "AC50", "setting": "[4]", "value": "9.9 µM (active)"}]}
{"smiles": "CCCCCCCC/C=C\\CCCCCCCC(=O)O", "values": [{"measurement": "outcome", "setting": "[1]", "value": "inactive"}, {"measurement": "AC50", "setting": "[6]", "value": "8.82 µM (active)"}, {"measurement": "AC50", "setting": "[2]", "value": "25 µM (active)"}]}
{"smiles": "CCN(CCC#N)c1ccc(N=Nc2c(Cl)cc([N+](=O)[O-])cc2Cl)cc1", "values": [{"measurement": "AC50", "setting": "[5]", "value": "6.24 µM (active)"}, {"measurement": "AC50", "setting": "[3]", "value": "25 µM (active)"}, {"measurement": "AC50", "setting": "[7]", "value": "0.433 µM (active)"}, {"measurement": "AC50", "setting": "[2]", "value": "13.4 µM (active)"}]}
{"smiles": "CCCCC(CC)CCC(CC(C)C)OS(=O)(=O)O", "note": "(configuration not stated)", "values": [{"measurement": "outcome", "setting": "[9]", "value": "inactive"}, {"measurement": "outcome", "setting": "[5]", "value": "inactive"}, {"measurement": "AC50", "setting": "[7]", "value": "2.49 µM (active)"}, {"measurement": "AC50", "setting": "[2]", "value": "8.17 µM (active) and 6.89 µM (active)"}]}
{"smiles": "CO[Si](CCC1CCC2OC2C1)(OC)OC", "note": "(configuration not stated)", "values": [{"measurement": "outcome", "setting": "PGR (gene 5241)", "value": "inactive"}]}
{"smiles": "CC(C)c1ccc2c(C(C)C)cc(C(C)C)c(S(=O)(=O)O)c2c1", "values": [{"measurement": "outcome", "setting": "[10]", "value": "inactive"}, {"measurement": "outcome", "setting": "[11]", "value": "inactive"}, {"measurement": "AC50", "setting": "[5]", "value": "12.9 µM (active)"}, {"measurement": "AC50", "setting": "[6]", "value": "7.37 µM (active)"}, {"measurement": "AC50", "setting": "[3]", "value": "10.9 µM (active)"}, {"measurement": "AC50", "setting": "[7]", "value": "0.393 µM (active)"}, {"measurement": "AC50", "setting": "[12]", "value": "7.33 µM (active)"}, {"measurement": "AC50", "setting": "[2]", "value": "4.01 µM (active)"}]}
{"smiles": "Cc1ccc(C(C)(C)C)cc1", "values": [{"measurement": "outcome", "setting": "[6]", "value": "inactive"}]}
{"smiles": "CC(CC=O)CCCC(C)(C)O", "note": "(configuration not stated)", "values": [{"measurement": "outcome", "setting": "[10]", "value": "inactive"}, {"measurement": "outcome", "setting": "[11]", "value": "inactive"}]}
{"smiles": "CC(C)=CC1CC(C)CCO1", "note": "(configuration not stated)", "values": [{"measurement": "outcome", "setting": "[13]", "value": "inactive"}]}
{"smiles": "CC(C)(C)c1n[nH]c(=O)n(N)c1=O", "values": [{"measurement": "AC50", "setting": "PGR (gene 5241)", "value": "0.131 µM (active)"}]}
